# In ChEMBL document CHEMBL1201862, “PubChem BioAssay data set” (2004):
# In all, about 400,000 compounds went through this assay and about 2,100 (0.53%) were called active. Inconclusive results (about 14%) are left out. The rule behind the calls is not given here. For the sample, actives were picked, then their nearest neighbours and some compounds at random.
# Molecular target: Ataxin-2 (Homo sapiens) (UniProt Q99700)
# Assay: qHTS for Inhibitors of ATXN expression.
# Assay type: functional
# Ataxin-2 (Homo sapiens), sequence (Q99700 whole entry): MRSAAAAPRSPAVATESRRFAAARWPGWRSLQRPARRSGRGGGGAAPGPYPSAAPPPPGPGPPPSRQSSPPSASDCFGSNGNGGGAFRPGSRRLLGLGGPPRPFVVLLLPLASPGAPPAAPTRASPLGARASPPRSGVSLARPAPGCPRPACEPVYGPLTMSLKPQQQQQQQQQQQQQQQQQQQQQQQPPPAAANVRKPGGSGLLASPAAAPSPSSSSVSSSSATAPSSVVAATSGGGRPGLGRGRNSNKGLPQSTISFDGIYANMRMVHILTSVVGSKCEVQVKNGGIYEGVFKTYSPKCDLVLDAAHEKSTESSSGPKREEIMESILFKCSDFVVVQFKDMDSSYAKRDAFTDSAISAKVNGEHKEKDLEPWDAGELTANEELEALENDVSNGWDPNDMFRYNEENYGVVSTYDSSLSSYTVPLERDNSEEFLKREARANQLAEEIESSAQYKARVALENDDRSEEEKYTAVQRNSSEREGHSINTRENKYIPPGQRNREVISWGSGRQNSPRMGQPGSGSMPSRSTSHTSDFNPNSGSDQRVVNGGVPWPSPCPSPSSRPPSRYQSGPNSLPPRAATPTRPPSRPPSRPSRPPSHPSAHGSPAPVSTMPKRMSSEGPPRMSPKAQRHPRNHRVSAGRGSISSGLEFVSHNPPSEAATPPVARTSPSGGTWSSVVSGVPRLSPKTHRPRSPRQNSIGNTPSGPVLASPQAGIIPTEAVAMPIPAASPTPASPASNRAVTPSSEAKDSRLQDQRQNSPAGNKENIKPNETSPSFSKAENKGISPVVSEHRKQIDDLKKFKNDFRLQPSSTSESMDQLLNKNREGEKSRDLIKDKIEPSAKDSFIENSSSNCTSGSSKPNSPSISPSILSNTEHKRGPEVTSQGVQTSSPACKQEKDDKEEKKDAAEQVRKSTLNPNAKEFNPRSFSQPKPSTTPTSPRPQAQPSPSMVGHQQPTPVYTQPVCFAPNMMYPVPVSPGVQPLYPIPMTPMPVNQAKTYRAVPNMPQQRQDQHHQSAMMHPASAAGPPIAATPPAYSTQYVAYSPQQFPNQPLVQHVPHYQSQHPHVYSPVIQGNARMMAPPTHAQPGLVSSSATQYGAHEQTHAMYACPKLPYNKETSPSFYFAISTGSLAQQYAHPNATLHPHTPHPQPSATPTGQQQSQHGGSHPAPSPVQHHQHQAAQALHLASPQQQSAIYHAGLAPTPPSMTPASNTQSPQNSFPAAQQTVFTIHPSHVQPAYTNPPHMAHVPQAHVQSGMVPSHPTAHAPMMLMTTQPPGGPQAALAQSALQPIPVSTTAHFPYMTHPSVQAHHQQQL
row,Compound,Potency
1,Cc1oc(-c2cccc(NC(=O)c3ccccn3)c2)nc1CNC(=O)C#Cc1ccccc1,inactive
2,O=C1c2cccc3c(O)ccc(c23)C(=O)N1Cc1ccco1,inactive
3,N=C(N)NS(=O)(=O)c1ccc(NC(=S)NC(=O)Cc2ccc(Cl)cc2)cc1,inactive
4,CCc1ccc(C2=C(C)C(N3CCC(C(=O)Nc4ccc(F)cc4)CC3)=NS2(=O)=O)cc1,39.8 µM (active)
5,CCOC(=O)C[n+]1ccc2c([nH]c3ccccc32)c1C,inactive
6,Cc1ccc(-n2c(S)nnc2Cn2c(C)nc3ccccc32)cc1,inactive
7,CCN(CC)C(=O)c1ccc2c3c(cccc13)C(=O)N(CCc1ccc(OC)c(OC)c1)C2=O,28.2 µM (active)
8,Cc1cccc(-n2cnc3cc(C(=O)NCCN4CCOCC4)ccc32)c1,inactive
9,CC1C2=C(O)CC(C)(C)CC2=NC2=C1C(=O)CC(C)(C)C2 (centres undefined),inactive
10,CC(=O)c1ccccc1NC(=O)COC(=O)CN1C(=O)C2CCCCC2C1=O (centres undefined),inactive
11,Cc1ccc(N2C(=O)c3[nH]nc(-c4ccc(Cl)cc4)c3C2c2ccc(F)cc2)cc1 (centres undefined),39.8 µM (active)
12,NC(Cc1ccc(Cl)cc1)c1csc(Nc2ccc(C(=O)c3ccccc3)cc2)n1 (centres undefined),39.8 µM (active)
13,CCS(=O)(=O)c1ccc(N=Nc2ccc(O)c3ncccc23)c(OC)c1,25.1 µM (active)
14,CCOC(=O)c1nnn(-c2nonc2N)c1-c1ccc(Br)cc1,inactive
15,COCOCCn1cc(CN2CCS(=O)(=O)N(Cc3ccc(-c4ccc(Cl)c(Cl)c4)cc3)C(C(C)C)C2=O)nn1 (centres undefined),28.2 µM (active)
16,COc1ccc(-c2nn(-c3ccccc3)cc2/C=C(\CC(=O)O)c2nc3ccccc3s2)cc1OC,inactive
17,Cn1c2ccccc2c2nnc(N/N=C/c3ccc(O)cc3)nc21,inactive
18,NC(Cc1ccc([N+](=O)[O-])cc1)=NOC(=O)C(c1ccccc1)c1ccccc1,25.1 µM (active)
19,COCCN(CCOC)c1cc(C)c(C#N)c2nc3ccccc3n12,inactive
20,COc1c(C)cc(S(=O)(=O)N2CCOCC2)c(C)c1C,inactive
21,CCOC(=O)C1=Nc2ccccc2C1=[N+]=[N-],39.8 µM (active)
22,NC(=O)c1nsc(C(=O)N(c2cccc(O)c2)C(C(=O)NC2CCCC2)c2ccc(Cl)cc2)c1N (centres undefined),inactive
23,Brc1ccc(C2CC(c3ccccc3)=Nc3ccccc3N2)cc1 (centres undefined),inactive
24,CN(C)CCCN(C(=O)c1cccs1)c1nc2cc3c(cc2s1)OCO3,inactive
25,COc1ccc(S(=O)(=O)N(CC(=O)NCc2ccccc2)c2ccc(C)cc2)cc1OC,35.5 µM (active)
26,CCOc1ccc2nc(NCCCNC(=O)c3cc(OC)c(OC)c(OC)c3)c(C#N)cc2c1,inactive
27,O=C/C(=N\Nc1ccccc1)C(=O)c1ccc(Cl)cc1,9.47 µM (active)

row,Compound,Potency
1,N#Cc1ccccc1S(=O)(=O)N1CCN(C(=O)CCC2CCCC2)CC1,inactive
2,Cc1c(C)c2cc(Cl)c(O)c(CN3CCN(C)CC3)c2oc1=O,inactive
3,O=C(Nc1ccc2nc(-c3ccco3)c(-c3ccco3)nc2c1)N1CCCCCC1,inactive
4,Cn1c(N)c(C(=O)N/N=C/c2ccccc2)sc1=S,inactive
5,Cc1ccc(Nc2nc(-c3sc(C)nc3C)cs2)cc1,inactive
6,CCCCCC(=O)N1C[C@H](n2cc(COC(=O)c3ccccc3)nn2)[C@@H](O)C[C@@H]1c1ccc(Cl)cc1,39.8 µM (active)
7,CCCCCCn1c(=O)n2n(c1=O)[C@@H]1CN(S(=O)(=O)c3ccc(C)cc3)C[C@]1(O)[C@@H](OC(=O)NCC1CCCCC1)C2,31.6 µM (active)
8,C=CCC[C@H](Cc1ccc(F)cc1)C(=O)OC[C@H](Cc1c[nH]c2ccccc12)NC(=O)[C@@H](CC=C)CC(=O)N(CCO)Cc1ccccc1,22.4 µM (active)
9,O=C(C=Cc1cccnc1)c1ccccc1,39.8 µM (active)
10,Cc1ccc(C)c(NC(=O)c2ccc3c(=O)n4c(nc3c2)CCC4)c1,inactive
11,O=S(=O)(c1ccc(F)cc1)N1CCc2ccccc2C1,inactive
12,Cc1cc(-c2ccccc2)nc2oc(C(=O)NN)c(N)c12,inactive
13,Cc1cccc(C)c1OCC(O)CN1CCC(CN2C(=O)c3cccc4cccc(c34)C2=O)CC1 (centres undefined),25.1 µM (active)
14,Cn1c(Cl)cnc1C1CC(=O)c2cc(Cl)ccc2O1 (centres undefined),39.8 µM (active)
15,COc1ccc2[nH]c(SCC(=O)NC(C)c3ccccc3)nc2c1 (centres undefined),inactive
16,CC(=O)Nc1ccc(/C(C)=N/Nc2nc(Nc3ccccc3)nc(N3CCOCC3)n2)cc1,inactive
17,CCN(CC)c1c([N+](=O)[O-])c(=O)n(CC)c2ccccc12,inactive
18,Cc1cccc(NC(=O)CSc2nc3ccccc3c3nc(CCn4cncc4C)nn23)c1,31.6 µM (active)
19,CCc1noc(C)c1C(=O)NNC(=O)COc1ccc(Br)cc1,inactive
20,CC(C)C[C@H](NC(=O)c1[nH]cnc1C(=O)N[C@@H](C)C(=O)OC(C)(C)C)C(=O)OC(C)(C)C,35.5 µM (active)
21,CN(C)c1ccc(/C=C/c2nc(O)c3ccccc3n2)cc1,inactive
22,CC(OC(=O)c1ccc(-n2cnnn2)cc1)C(=O)Nc1ccccc1[N+](=O)[O-] (centres undefined),inactive
23,CCOC(=O)c1ccc(NS(=O)(=O)c2c(C)n(C)c(=O)n(C)c2=O)cc1,inactive
24,Cc1ccc2oc(=O)c(S(=O)(=O)c3ccc(F)cc3)cc2c1,inactive
25,CCCC(=O)OCCNc1cc(Sc2nccn2C)c2nonc2c1[N+](=O)[O-],39.8 µM (active)
26,CC(C)CC1C(=O)N(Cc2cn(Cc3ccco3)nn2)CCS(=O)(=O)N1Cc1ccc(-c2ccc(F)nc2)cc1 (centres undefined),25.1 µM (active)
27,CC(NC(=O)c1ccc2ccccc2n1)c1ccc(S(N)(=O)=O)cc1 (centres undefined),inactive
